PubChem BioAssay (NCATS)
Inconclusive results are not listed. Values without a mark were called inactive. Activity calls are given as the source filed them. Calls follow the shape of the dose curve; as a rule, active = well fitted cell-killing curve with a large enough effect; inconclusive = small, poorly fitted or top-dose-only effect; inactive = flat fitted curve, though single readings scatter.

Test: Cell Viability - LYMP2-023 (AID 975);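 also: plate controls were DMSO only for no effect and 92 µM tetraoctylammonium bromide control for full effect; nearly all actives have a fitted effect of over 55% in size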
Settings: LYMP2-023 lymphoblastoid cell viability; series mostly up to 92.2 µM; activity change, negative = cytotoxicity: at the top concentration
Text: NIH Chemical Genomics Center [NCGC]
NIH Molecular Libraries Screening Centers Network [MLSCN]
National Institutes of Environmental Health Sciences [NIEHS]
National Toxicology Program [NTP]
We have developed a 1536-well cell-based assay for quantitative high throughput screening (qHTS) against a number of cell lines to determine in vitro cytotoxicity of small molecules. This particular assay uses a human lymphoblastoid cell line (LYMP2-023) purchased from Coriell Institute for Medical Research.
NCGC Assay Protocol Summary:
The CellTiter-Glo luminescent cell viability assay (Promega) is a homogeneous method to measure the number of viable cells in culture. The end point readout of this assay is based on quantitation of intracellular ATP, an indicator of metabolic activity, using the luciferase reaction. Luciferase catalyzes the oxidation of beetle Luciferin to oxyluciferin and light in the presence of ATP. The luminescent signal is proportional to amount of ATP present.
Using the CellTiter-Glo luminescent cell viability assay, the amount of cellular ATP was measured in the lymphoblastoid cell line with complete culture medium following compound treatment for 24 hours. The assay was performed in opaque white Kalypsys 1536-well plates. In the screen, tetraoctylammonium bromide was used as positive control. Library compounds were measured for their ability to cause acute toxicity in the cell line, as reflected by a decrease in intracellular ATP levels, in a concentration-dependent manner. […] AC50 values were determined from concentration-response data modeled with the standard Hill equation.
qHTS protocol for CellTiter Glo lymphoblastoid cellular assay
[Step] [Parameter] [Value] [Description]
1. Reagent; 5 uL; 2500 lymphoblastoid cells/well
2. Time; 5 hr; 37 C incubation
4. Controls; 23 nL; Tetraoctylammonium bromide 6.4pM to 92 uM
5. Time; 24 hr; 37 C incubation
6. Reagent; 5 uL; CellTiter Glo reagent
7. Time; 30 min; Room Temperature
8. Detection; Luminescence; Viewlux plate reader
Keywords: cell viability, cytotoxicity, lymphoblastoid cell line, luminescence, NTPHTS, NTPHTS_NCGC, NIEHS, DSSTox, MLSMR, MLSCN, NIH Roadmap, qHTS, NCGC

Row | SMILES | Potency | activity change, negative = cytotoxicity [%]
1 | CCC(C)c1ccccc1O (stereo not given) | inactive | –
2 | CC12CCC(CC1=O)C2(C)C (stereo not given) | – | -1.42
3 | COCC(=O)O | – | -2.95
4 | CCCN(CCC)C(=O)SCC | – | -6.88
5 | CCO[Si](CCCN)(OCC)OCC | – | -2.11
6 | Clc1cc(Cl)c(Cl)c(Cl)c1Cl | – | -6.11
7 | C=C(C)C1CC=C(C)C(O)C1 (stereo not given) | – | 1.47
8 | O[C@@H]([C@H](O)[C@@H](O)CBr)[C@@H](O)CBr | – | -0.478
9 | c1ccc2c(c1)[nH]c1ccccc12 | – | -4.7
10 | C=CC(=C)CCC=C(C)C | – | -2.4
11 | O=C(/C=C/c1ccc(O)c(O)c1)O[C@@H](C(=O)O)[C@@H](OC(=O)/C=C/c1ccc(O)c(O)c1)C(=O)O | – | 1.47
12 | OCCNCCO | – | 4.98
13 | Cc1ccccc1C | inactive | –
14 | COC(=O)c1ccc(C=O)cc1 | – | 1.92
15 | CCCCCCCCCCCCCCC1CO1 (stereo not given) | – | -6.29
16 | O=NO | inactive | –
17 | ClCCCl | – | -3.15
18 | C=Cc1ccccc1Cl | – | 0.898
19 | CN(C)C=O | inactive | –
20 | Nc1ccc(Cl)cc1Cl | – | -3.23

Row | SMILES | Potency | activity change, negative = cytotoxicity [%]
21 | O=C(O)c1ccccc1C(c1ccc(O)cc1)c1ccc(O)cc1 | – | 2.4
22 | C[C@H](CCC(=O)O)[C@H]1CC[C@H]2[C@@H]3CC[C@@H]4C[C@H](O)CC[C@]4(C)[C@H]3CC[C@]12C | – | 0.949
23 | COc1ccc2nc(N)sc2c1 | – | -1.42
24 | CCCCCCCCCCCC(=O)O | inactive | –
25 | CCCCOCCO | inactive | –
26 | Clc1cc(Cl)c(Cl)cc1Cl | – | -2.7
27 | CCO | – | -2.71
28 | Cc1cccc([N+](=O)[O-])c1C | – | -1.76
29 | C=CCc1ccc(OC)c(OC)c1 | – | -2.5
30 | COC(=O)CCCCC(=O)OC | – | -7.34
31 | COc1c2ccoc2cc2oc(=O)ccc12 | – | 2.94
32 | O=C1CCc2ccccc2O1 | – | 5.46
33 | O=S(=O)(O)c1ccccc1 | – | -2.15
34 | CCCCC(CC)CN (stereo not given) | inactive | –
35 | c1ccc2scnc2c1 | – | 4.67
36 | CCC(O)OC(O)CC (stereo not given) | inactive | –
37 | CC(=O)OC/C=C(\C)CCC=C(C)C | – | -0.611
38 | O=C(O)CC(C(=O)O)C(CC(=O)O)C(=O)O (stereo not given) | – | 2.19
39 | CCCCCCCCCCCCCC(=O)O | – | -12
40 | C1OCOCO1 | – | 2.03
